Shiga inhibitor: Shiga toxin inhibition; Vero cells, Shiga toxin protein synthesis inhibition reporter; inhibition, % at 38.7 µM; actives 9.2% (n = 290,000); AID 2315; in the data active = inhibition mostly above about 28%, no sharp cut-off; inactive = mostly below about 43%; note: 0% is about no effect
NS1 function inh: inhibitors of influenza NS1 protein function; Potency, µM (doses to about 46.1 µM), without a hit: top-dose activity, positive = more growth; actives 0.4% (n = 270,000); AID 2326; calls by dose curve; note: potency is the fitted concentration of half-maximal effect; actives are rising curves; nearly all actives have a fitted effect of over 50% in size
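Growth recovery, yeast-based: influenza A NS1 expressed in S. cerevisiae causes slow growth, and suppressors are detected by OD600. The parent strain without NS1 is used as positive control.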
Pf growth 96h: inhibits malaria parasite growth, 96 h; AID 504834; P. falciparum luciferase reporter growth, 96 h; Potency, µM (highest dose often 28.7 µM), inactives show at the top dose activity change, negative = inhibition, usual class: inhibitors; actives 6.9% (n = 320,000); note: potency is the fitted concentration of half-maximal effect; % is set by controls: 0 for no effect and ±100 for the full control effect
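Compounds incubated with erythrocytes infected by luciferase-expressing P. falciparum (2% hematocrit, 0.05% parasitemia final) for 96 hours, 37 C in 5% CO2. Growth inhibition scored as decreased luciferase luminescence.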
Pf growth 48h: P. falciparum growth inhibition at 48 hours (one generation); P. falciparum luciferase growth in erythrocytes, 48 h; Potency, µM (titrated, usually from 28.7 µM), inactives show at the highest dose activity change, negative = inhibition, hits mostly inhibitors; actives 5.9% (n = 310,000); AID 504832; note: potency is the fitted concentration of half-maximal effect; % is set by controls: 0 for no effect and ±100 for the full control effect
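Firefly luciferase activity from engineered P. falciparum reports growth; inhibitors lower the luminescent signal. Cultures contained 2% hematocrit erythrocytes at 0.1% final parasitemia.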
CHX counter: counter-screen hit for Shiga toxin inhibitors, cycloheximide | cell reporter, cycloheximide protein synthesis inhibition counterscreen | max response, % | actives 12% (n = 300,000); in the data active = max response mostly above about 13%, no sharp cut-off; inactive = mostly below about 14%; note: read at 38.3 µM for the half of the compounds with a filed dose; 0% is about no effect
* hit, by the source's call; ? = inconclusive; / = no result given; ! = not active in a repeat; [ ] = another dose, or the depositor's remark. A selection: hits, their analogues and other compounds. The true share with any hit is near 21%. Unless noted, calls come from the whole dose curve; as a rule, active = well fitted inhibition curve with a large enough effect; inconclusive = small, poorly fitted or top-dose-only effect, or another doubt; inactive = no such curve, though single readings can be large or run the other way.

SMILES | Shiga inhibitor | NS1 function inh | Pf growth 96h | Pf growth 48h | CHX counter
COc1ccccc1CC(=O)Nc1ccc(S(=O)(=O)N2CCOCC2)cc1 | -4 | 10% | 29% | -19% | -7
N#CC1=C(N)Oc2c(ccc3cccnc23)C1c1ccccc1 (centres undefined) | -4 | -4% | ? | 13µM* | -1
COc1c(C(=O)Nc2nnc(C3CC3)s2)csc1Cl | 54* | -30% | 112% | 104% | 36*
Cc1cccc(C(OC(=O)c2ccco2)C(=O)NCc2ccccc2)n1 (centres undefined) | 2 | -3% | 9% | -7% | -2
C/C(=N\NC(=O)c1cccc(F)c1)c1cccc(NC(=O)c2ccc(F)cc2)c1 | 26* | -3% | 33% | 11% | 35*
CCCCCCCCCCCCCCCCn1cc[n+](Cc2ccccc2)c1C | -23 | / | / | / | -8
Oc1ccc2ccccc2c1N=Nc1ccccc1F | 21 | 2% | ? | -21% | 4
C=C(C)Cn1cnc2c(oc3nc4c(cc32)CCCC4)c1=O | 46* | -7% | 12µM* | 140% | 33*
CCN1C(=NCCN2CCOCC2)N[C@@H](c2ccccc2)C(C(=O)OC)=C1C | -3 | -11% | 1.1µM*! | 3% | -2
O=C1NCC(O)=C1C=Nc1ccccc1O | -2 | -34% | ? | 10µM* | -2
CC(C)(C)NC(=O)C(c1c[nH]c2ccccc12)N(C(=O)Cn1nnc(-c2ccc(F)cc2)n1)c1cccc(O)c1 (centres undefined) | -9 | ? | ? | 2.6µM* | -2
Cc1cc(C)c(S(C)(=O)=O)c(Sc2ccc(Cl)cc2)n1 | 8 | -19% | ? | ? | -6
Cc1ccc(C(=O)N/N=C/c2c(O)ccc3ccccc23)cn1 | -6 | -46% | 8% | 3.7µM* | -4
COc1cccc(-c2cc(C(=O)N3CCOCC3)no2)c1 | 41 | 4% | ? | 156% | 40*
c1ccc(Oc2ccc(-c3ccnc4ncnn34)cc2)cc1 | 38 | -31% | -3% | 17% | 8
CCOC(=O)Cn1nnnc1C(C(C)C)N(Cc1cc2c(C)cc(C)cc2[nH]c1=O)C1CCCC1 (centres undefined) | -6 | -4% | 10% | 6.6µM* | 3
CCOC(=O)CN1C(=O)N[C@H](c2ccc(Br)cc2)C(C(C)=O)=C1C | -12 | -16% | 0% | -10% | 1
S=C(NC1CCCCC1)NN(c1ccccc1)c1ccccc1 | 13 | -9% | 2.9µM* | 12µM* | 13
Cc1occc1C(=O)N/N=C/c1c(O)ccc2ccccc12 | 90* | -1% | 0% | 2.6µM* | 36*
CC1CCOC(c2coc3ccccc3c2=O)O1 (centres undefined) | 54* | 3% | 182% | 162% | 59*
Nc1cc(Nc2ccc(Br)cc2)nc(N)n1 | 70* | 3% | 10µM* | ? | 40*
CN(C)CCCn1cnc2c1c(=O)[nH]c(=O)n2Cc1ccccc1 | 3 | 6% | 3% | 13% | 4
O=C(Nc1ccc(Cl)c(Cl)c1)Nc1nc(-c2ccccc2)cs1 | -1 | -2% | 2.3µM* | ? | -3
Cc1nn(CC(=O)N2CCN(c3ccccn3)CC2)c(=O)c2cc3sccc3n12 | 3 | -3% | 23% | -22% | 1
CN(CCCN1c2ccccc2CCc2ccccc21)CC(=O)c1ccc(Cl)cc1 | 12 | / | 15µM* | -99% | 15
SMILES | Shiga inhibitor | NS1 function inh | Pf growth 96h | Pf growth 48h | CHX counter
O=C(Nc1cccc(Cl)c1)O/N=C\c1ccncc1 | 21 | -4% | 67% | 25% | 5
CCC(C)(C)c1ccc(OCCCC[n+]2ccc(C)cc2)c(C(C)(C)CC)c1 | -21 | / | 3.7µM* | 1.9µM* | -5
Cc1ccc(/C(N)=N/OC(=O)c2ccc(Cl)cc2Cl)cc1 | 92* | -59% | -10% | 120% | 82*
C=CCNS(=O)(=O)c1cc2c3c(c1)CCN3C(=O)CC2 | -5 | 14% | 23% | 11% | 1
C(=C\c1ccccc1)/CSc1nnc(-c2cccnc2)o1 | -4 | -71% | ? | 4% | 1
Cc1ccc(C(=O)OCC(=O)NCc2ccc(Cl)cc2Cl)o1 | / | / | -24% | -14% | /
NC(=O)CC[C@@H]1NC(=O)[C@H](Cc2ccccc2)NC(=O)[C@H](Cc2ccc(O)cc2)NC(=O)[C@@H](N)CSSC[C@@H](C(=O)N2CCC[C@H]2C(=O)N[C@@H](CCCN=C(N)N)C(=O)NCC(N)=O)NC(=O)[C@H](CC(N)=O)NC1=O | -5 | 3% | 12µM*! | ? | 4
O=C(Nc1ccc2c(c1)nc1n2CCOC1)c1ccccc1 | 94* | -10% | 62%[5.75 µM] | 86% | 31*
CC(C(=O)NC1CCCC1)N(Cc1ccco1)C(=O)c1snc(C(=O)NC2CCCC2)c1N (centres undefined) | -8 | -33% | / | 13µM* | 4
O=C(CSc1nc2ccccc2c(=O)n1-c1ccccc1F)Nc1ccc2c(c1)CCC2 | -3 | ? | ? | ? | -1
COC(=O)c1c(N2C(=O)[C@H]3[C@@H](C2=O)[C@]2(C(=O)Nc4c(C)cccc42)N2CCC[C@@H]32)sc(C)c1C | -11 | ? | 0% | 0% | 6
CCn1ccnc1CN1CCc2c([nH]c3ccccc23)C1C(C)(C)C (centres undefined) | 18 | 1% | 32% | 4.7µM* | -3
Cc1ccc(S(=O)(=O)N2CCN(C(=O)C(F)(F)F)C2c2ccc(N(C)C)cc2)cc1 (centres undefined) | -9 | 2% | 13µM* | 33% | -7
O=C(CCSc1ccccc1)NNC(=O)c1ccccc1F | / | / | 41% | 27% | /
O=C(N/N=C/c1ccc2cccnc2c1)c1ccco1 | 72* | / | 58% | 482% | 25
COc1ccc(C(=O)NCCc2c[nH]c3ccccc23)cc1 | 77* | -32% | ? | 59% | 45*
CCc1ccc2c(CN3CCN(S(=O)(=O)c4ccc5c(c4)OCCO5)CC3)cc(=O)oc2c1 | -6 | 20% | ? | 9.3µM* | 3
C#CCNC(=O)C1=C[C@@H](c2ccc(Br)cc2)C[C@@H](OCCCCO)O1 | 35* | -5% | 8.3µM* | ? | 13*
Cc1ccc(NC2Nc3cc(C)nn3S2)c(C)c1 (centres undefined) | 83* | / | -6% | 254% | 57*
Cc1cc(C)nc(NC(=O)c2cccs2)c1 | / | -4% | ? | 64% | 21*
O=S(=O)(Nc1nc(SCc2ccc(Cl)cc2)n[nH]1)c1ccccc1 | 6 | 1% | -9% | 1% | 7
COc1ccc(CNc2nc(NCc3ccc(OC)c(OC)c3)n(C(=O)c3cccs3)n2)cc1OC | 53 | 13% | 7.4µM* | ? | 26
CC(=O)Nc1ccc(SCC(=O)c2ccc(Br)s2)cc1 | 37* | -37% | 57% | 37% | 21*

Screens: PubChem, National Center for Advancing Translational Sciences (NCATS)
